# Sampled rows, rich in hits. Any-hit rate of the full collection: about 21%.
# Pf growth 48h: inhibits P. falciparum growth in the first generation, 48 h; P. falciparum luciferase growth in erythrocytes, 48 h; Potency, µM (series often up to 28.7 µM), for the others: at the highest dose activity change, negative = inhibition, hits mostly inhibitors; 310,000 compounds, 5.9% hits; further: potency means the concentration at half of the fitted maximal effect; on the % scale 0 is the no-effect control and ±100 the full control effect
#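 Read-out is firefly luciferase luminescence from an integrated reporter in P. falciparum, so falling signal marks reduced parasite growth. Infected erythrocytes were at 2% hematocrit and 0.1% parasitemia (final) in Albumax-supplemented RPMI 1640.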
# Cycloheximide cs: counter-screen for Shiga toxin inhibitors: cycloheximide protein synthesis inhibition; cell reporter, cycloheximide protein synthesis inhibition counterscreen; max response, %; 300,000 compounds, 12% hits; in the data active means max response mostly above about 13%, no sharp cut-off; inactive means mostly below about 14%; further: read at 38.3 µM for the half of the compounds with a filed dose; 0% is about no effect
# Shiga toxin inh: Shiga toxin inhibition | Vero cells, Shiga toxin protein synthesis inhibition reporter | inhibition, % at 38.7 µM | 290,000 compounds, 9.2% hits; in the data active means inhibition mostly above about 28%, no sharp cut-off; inactive means mostly below about 43%; further: 0% is about no effect
# Pf growth 96h: P. falciparum growth inhibition at 96 hours. P. falciparum luciferase reporter growth, 96 h. Potency, µM (top dose mostly 28.7 µM), without a hit: at the top dose activity change, negative = inhibition, most hits filed as inhibitors. 320,000 compounds, 6.9% hits. AID 504834; further: potency means the concentration at half of the fitted maximal effect; on the % scale 0 is the no-effect control and ±100 the full control effect
#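 P. falciparum expressing integrated firefly luciferase, in erythrocytes at 2% hematocrit, 0.05% parasitemia, incubated with compounds 96 h at 37 C, 5% CO2. Growth inhibition read as loss of luminescence; two-generation exposure targets delayed-death apicoplast inhibitors.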
# The depositor's hits bear a star; i = inactive; ? = inconclusive; · = not tested or not shown; + = active, no number; [ ] = another dose, or the depositor's remark. Unless noted, the call rests on the fitted dose curve; in most records, active means well fitted inhibition curve with a large enough effect; inconclusive means small, poorly fitted or top-dose-only effect, or another doubt; inactive means no such curve, though single readings can be large or run the other way.
SMILES,Pf growth 48h,Cycloheximide cs,Shiga toxin inh,Pf growth 96h
CSc1cc(C)c(OCC(=O)Nc2c(C)nn(C)c2C)c(C)c1,?,8,-13,?
NC(=O)Cn1c(=O)n(CCCC(=O)NC2CCN(Cc3ccccc3)CC2)c(=O)c2ccccc21,·,-4,-9,4%
CCOC(=O)c1c(S(=O)(=O)NCCCc2ccco2)c(C)n(C)c1C,-12%,-3,-7,19%
Cc1ccccc1CSc1n[nH]c(NS(=O)(=O)c2ccccc2)n1,10%,3,10,52%
Cc1cc(N(CCO)CCO)ccc1N=Nc1cc(F)ccc1F,38%,41*,118*,42%
CC1CCC2(CC1)NC(=O)N(CC(=O)Nc1ccc(F)cc1)C2=O (configuration not stated),10%,·,·,4%
O=C(NNc1ncnc2c1cnn2-c1cccc(Cl)c1)c1ccco1,-3%,9,23,?
COc1cc(C2NC(=O)NC(C)=C2C(=O)OC2CCCC(C)C2)ccc1O (configuration not stated),10µM*,-3,-9,·
O=C(Nc1ccccc1)Nc1ccc(Br)c(Cl)c1,?,42*,72*,0%
Cc1ccc(-n2ncc3c(SCC(N)=O)ncnc32)cc1C,120%,48*,52*,?
CC(C)(C)c1ccc(NC(=O)COC(=O)c2ccc3ncsc3c2)cc1,36%,·,·,-66%
S=C(NCc1ccc(Cl)cc1)Nc1ccccc1Cl,5%,1,-8,16%
CC(C)c1ccc(NC(=O)CSc2n[nH]c(=O)n2Cc2ccco2)cc1,?,8,3,13µM*
COc1ccc2c(C)cc(=O)oc2c1C,·,6,5,5.9µM*
Cc1csc(=Nc2ccccc2)n1C,42%,22*,38,28%
COc1ccc(C(=O)COC(=O)c2ccc(N(C)C)cc2)cc1,24%,-1,-11,48%
Cc1cc(C)nc(-n2nc(C)cc2Nc2ccccc2)n1,8.3µM*,-1,-5,·
Cc1cc(C(=O)NCc2cccs2)no1,·,-3,-11,?
S=C(Nc1ccc2c(c1)OCO2)Nc1ccccc1Cl,142%,24*,35*,53%
CC(/C=N/NC(=O)c1ccccn1)=C\c1ccco1,114%,33*,94*,-14%
Cc1ccc(SCCCCN2CCOCC2)cc1,32%,6.9*,17,-13%
Cc1cc(C)cc(-n2ccnc2SCC(=O)O)c1,i,1,-5,172%
COc1ccc2oc(C(=O)OC(C)C(=O)N3CCC(C)CC3)c(C)c2c1 (configuration not stated),-21%,·,·,3%
c1cc2c(cc1-c1csc(NNC3=NCCCCC3)n1)OCCO2,?,37*,55*,?
COc1ccc(C)c2sc(=NC(=O)c3cccc(N4C(=O)CCC4=O)c3)n(C)c12,45%,20*,27,13%
SMILES,Pf growth 48h,Cycloheximide cs,Shiga toxin inh,Pf growth 96h
O=S(=O)(NCC1CCCO1)c1cnc(Cl)c(Br)c1 (configuration not stated),-25%,-3,-3,-14%
Cn1cc(C(=O)N2CCCC(Nc3ccc(F)cc3)C2)c2ccccc21 (configuration not stated),-4%,-3,-5,-8%
Fc1cc(F)c(F)c(SCn2cc(Br)cn2)c1F,-2%,·,·,-2%
CSCC[C@@H]1NC(=O)[C@@H](NC(=O)[C@H](CCCNC(=N)N)NC(=O)[C@H](CC(C)C)NC(=O)[C@H](CCSC)NC(=O)[C@H](CC(=O)O)NC(=O)[C@H](Cc2ccccc2)NC(=O)[C@@H](N)CC(=O)O)CSSC[C@@H](C(=O)N[C@@H](Cc2c[nH]c3ccccc23)C(=O)N[C@@H](CCC(N)=O)C(=O)N[C@@H](Cc2ccc(O)cc2)C(=O)O)NC(=O)[C@@H]2CCCN2C(=O)[C@H](CCCNC(=N)N)NC(=O)[C@H](Cc2ccccc2)NC(=O)[C@H](C(C)C)NC(=O)[C@H](CCCNC(=N)N)NC(=O)CNC(=O)[C@H](CC(C)C)NC1=O,·,-11,-5,·
COc1ccc(NC(=O)c2ccc(Cl)c(S(=O)(=O)NCC3CCCO3)c2)c(OC)c1 (configuration not stated),?,-1,2,12µM*
Cc1ccc(C)c(OCC(=O)Nc2ccc3c(c2)OCO3)c1C,-29%,7,10,-24%
COc1cc(OC)cc(C2=Nn3c(nnc3-c3cccc(OC)c3)SC2)c1,·,1,-2,·
Cc1ccc(NC(=O)c2ccc(NCCCN3CCOCC3)c([N+](=O)[O-])c2)cc1Cl,2.3µM*,1,8,79%
O=C(CCl)NN1C(=O)NC(c2ccccc2)(c2ccccc2)C1=O,?,-5,19,?
COc1ccc(Cl)cc1C(=O)Nc1nc2ccc(S(C)(=O)=O)cc2s1,85%,20,28,?
CC(=O)Nc1ccc(/C(C)=N/NC(=O)c2ccc(F)cc2)cc1,2%,24*,+,-16%
CCOCCCn1c(=NC(C)=O)c(C#N)cc2c(=O)n3cccc(C)c3nc21,67%,3,-7,?
Cc1cccc(OCC(=O)NCCCNC(=O)c2ccco2)c1,-28%,2,-13,-16%
CCn1nc(C(=O)NNC(=O)CCOc2cc(C)ccc2C)c2ccccc2c1=O,2%,-6,-2,58%
CCOC(=O)N1C(C)CN(/[N+]([O-])=N/Oc2ccc([N+](=O)[O-])cc2[N+](=O)[O-])CC1C (configuration not stated),·,7,32,·
CCCCOc1ccc([N+](=O)[O-])cc1C(=O)O,-17%[5.75 µM],-4,4,?
CC1CN(Cc2ccc(C#N)cc2Cl)CC(C)O1 (configuration not stated),6%,11,20,0%
Cc1ccc(N=Nc2cc(C)ccc2N)cc1,232%,38*,50*,i
CCn1ncc(CN2CCC(Oc3cc(C(=O)NC4CC4)ccc3OC)CC2)c1C,-3%,-2,-8,1µM*
CCCn1cc(S(=O)(=O)CC(=O)Nc2ccc(OC)cc2OC)c2ccccc21,?,-1,27,?
CC(=O)Nc1ccc(S(=O)(=O)NCCC(=O)NCc2ccncc2)cc1,8%,·,·,-1%
CC(c1nccs1)N(C)c1nc2nonc2nc1N(C)C (configuration not stated),8%,-1,-29,13µM*
NCC(=O)N[C@@H](CCCN=C(N)N)C(=O)NCC(=O)N[C@@H](CC(=O)O)C(=O)N[C@@H](CO)C(=O)N1CCC[C@H]1C(=O)O,·,-7,-7,·
COc1ccc(S(=O)(=O)N(C)CC(=O)NCCc2ccccc2)cc1OC,?,-2,-16,15µM*
COc1ccccc1CNC(=O)CN1CCN(c2ccc(C(C)=O)cc2)CC1,-24%,-5,16,?
O=C(Cc1ccccc1F)Nc1nc(-c2ccc(F)c(F)c2)cs1,15%,19*,62*,-4%
COCCCNC(=S)NCCc1ccc(F)cc1,56%,26,45*,-16%

# Source: PubChem (National Center for Advancing Translational Sciences (NCATS))
